Source: PubChem BioAssay
G9a block: qHTS Assay for Inhibitors of Histone Lysine Methyltransferase G9a. Histone-lysine N-methyltransferase EHMT2 (Homo sapiens), Q96KQ7. Potency, µM (top dose mostly 102 µM), inactives show top-dose activity, negative = inhibition, actives largely listed as inhibitors. hit rate 8.8% among 350,000. G9a H3K9 monomethylation, AlphaScreen, 2 h; further: on the % scale 0 is the no-effect control and ±100 the full control effect; nearly all actives have a fitted effect of over 75% in size
Target sequence (Q96KQ7 913-1193 limits assumed): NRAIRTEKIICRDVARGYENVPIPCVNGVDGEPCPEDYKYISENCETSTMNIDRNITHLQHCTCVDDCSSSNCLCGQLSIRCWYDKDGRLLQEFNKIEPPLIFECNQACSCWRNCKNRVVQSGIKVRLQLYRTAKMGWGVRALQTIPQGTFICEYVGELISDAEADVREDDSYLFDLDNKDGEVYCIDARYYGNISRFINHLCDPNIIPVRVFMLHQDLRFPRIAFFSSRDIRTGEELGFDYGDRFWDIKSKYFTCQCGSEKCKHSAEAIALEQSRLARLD
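Step 1: enzyme (final 20 nM) with compound, 15 min RT. Step 2: substrate peptide 500 nM and SAM 20 uM, 2 h RT. Step 3: anti-H3K9me1 antibody and AlphaScreen beads, 10 min, then plate read.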
BAZ2B block: qHTS Assay for Inhibitors of BAZ2B. Potency, µM (highest dose often 114 µM), inactives show at the top dose activity change, negative = inhibition, actives largely listed as inhibitors. Bromodomain adjacent to zinc finger domain protein 2B (Homo sapiens), Q9UIF8. AlphaScreen BAZ2B-H3K14Ac peptide displacement. hit rate 4.4% among 360,000; further: on the % scale 0 is the no-effect control and ±100 the full control effect; nearly all actives have a fitted effect of over 60% in size
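Compounds, titrated to a top concentration of 110 uM, were incubated 30 min at room temperature with preformed BAZ2B/acetyl-K14 H3 peptide complex (50 nM each). Proximity signal was measured by AlphaScreen after 20 min with beads.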
HP1b chromo inh: HTS for Inhibitors of HP1-beta Chromodomain Interactions with Methylated Histone Tails; AlphaScreen HP1-beta / biotin-H3K9me3 peptide binding; Chromobox protein homolog 1 (Homo sapiens), P83916; Potency, µM (top dose mostly 114 µM), inactives show at the top dose activity change, negative = inhibition, hits mostly inhibitors; hit rate 0.56% among 390,000; further: nearly all actives have a fitted effect of over 70% in size
Target sequence (P83916 whole entry, looked up): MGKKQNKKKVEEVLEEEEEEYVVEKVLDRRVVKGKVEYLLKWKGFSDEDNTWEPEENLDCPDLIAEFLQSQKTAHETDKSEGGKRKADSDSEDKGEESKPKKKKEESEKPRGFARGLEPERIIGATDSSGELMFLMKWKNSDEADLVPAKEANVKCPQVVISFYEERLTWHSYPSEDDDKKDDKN
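Compound inhibition of the preformed complex between 50 nM HP1-beta and 50 nM biotinylated H3K9me3 peptide was read by AlphaScreen. Buffer was PBS pH 7.4 with 0.01% Tween-20. Incubations ran 30 min at room temperature, with 10 ug/mL donor/acceptor beads.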
Sfp inh: qHTS Assay for Inhibitors of Bacillus subtilis Sfp phosphopantetheinyl transferase (PPTase); 4'-phosphopantetheinyl transferase ffp (Bacillus subtilis), Q9F4F7; Biochemical Sfp PPTase activity, qHTS; Potency, µM, for inactives: largest response in the series, negative = inhibition, hits mostly inhibitors; hit rate 3.5% among 310,000;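 further: the enzyme is Sfp with the accession as filed and its product quenches rhodamine fluorescence; 0% = enzyme reaction without inhibitor and -100% = no enzyme wells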
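Compounds were incubated with enzyme (final 15 nM) for 15 min at room temperature before substrate addition started the reaction. Fluorescence at 525 nm excitation, 598 nm emission was recorded immediately and after 30 minutes.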
L3MBTL1 inh: qHTS Assay for the Inhibitors of L3MBTL1; hit rate 0.66% among 230,000; AlphaScreen L3MBTL1–H3K9me1 peptide binding; Potency, µM (top dose mostly 57.1 µM), for the others: at the highest dose activity, negative = inhibition, most hits filed as inhibitors; Lethal(3)malignant brain tumor-like protein 1 (Homo sapiens), Q9Y468; further: on the % scale 0 is the no-effect control and ±100 the full control effect; nearly all actives have a fitted effect of over 60% in size
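First, the protein-peptide complex forms for 30 min at room temperature (L3MBTL1 50 nM, biotinylated H3K9me1 peptide 75 nM). Next, compounds are pin-transferred and incubated 30 min. Finally, AlphaScreen beads are added and read after 30 min.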
JMJD2A Tudor: qHTS Assay for Inhibitors of JMJD2A-Tudor Domain | AlphaScreen JMJD2A-Tudor / H3K4me3 peptide binding | Potency, µM (highest dose often 114 µM), inactives show top-dose activity change, negative = inhibition, actives largely listed as inhibitors | hit rate 4.4% among 390,000 | AID 504339, 2011; further: on the % scale 0 is the no-effect control and ±100 the full control effect; nearly all actives have a fitted effect of over 50% in size
* marks the source's active call; other numbers are inactive results; ? = inconclusive; . = no result shown; [ ] = remark or other dose. In the library only some 12% were active in any assay of this set; here they are far more common. The call rests on the fitted dose curve; in most records, active means well fitted curve in the direction sought with a large enough effect; inconclusive means small, poorly fitted or top-dose-only effect, or another doubt; inactive means no such curve, though single readings can be large; an effect the other way counts as inactive or inconclusive. Potency means the concentration at half of the fitted maximal effect.

SMILES | G9a block | BAZ2B block | HP1b chromo inh | Sfp inh | L3MBTL1 inh | JMJD2A Tudor
COc1ccc(/C=N/N=C2/CC(C)(C)Cc3n[nH]c(=O)cc32)cc1 | 35.5µM* | -30.2% | 40.9% | ? | -9.7% | -4.2%
Cc1cc(=O)n2cccc(O)c2n1 | . | 12.6µM* | -8.9% | 56.2µM* | -19.9% | ?
Cn1c(=O)[nH]c2cc3ccccc3cc21 | 1.26µM* | 3.7% | 19.6% | -13.8% | 3.3% | 0.0%
Cc1nn(C(C)C(=O)NC2CCCCC2)c(=O)c2c1sc1ccccc12 (configuration not stated) | ? | -27.4% | 25.5% | . | . | -34.1%
CCOC(=O)c1ccc(Nc2nc(=O)c3cccnc3s2)cc1 | 28.2µM* | -2.1% | 28.3% | 17.4% | 3.2% | -5.7%
CCOC(=O)N/N=C1/C[C@@H](O)[C@@H](O)[C@@H]2[C@@H]3C(=O)N(Cc4ccccc4)C(=O)[C@H]3CC[C@@H]12 | . | . | . | 23.6% | . | .
O=C(Cn1c(-c2cccs2)cc2ccccc21)NCCCN1CCN(c2cccc(Cl)c2)CC1 | ? | 25.1µM* | 37.3% | . | . | ?
Cc1cc(C)nc(N/N=C/c2ccccc2)n1 | 21.5%[59 µM] | -2.7% | 38.0% | ? | -4.0% | -3.7%
O=C(CCNS(=O)(=O)c1ccccc1)OCC(=O)c1ccc[nH]1 | 50.1µM* | 7.3% | 20.4% | . | -20.1% | -5.5%
O=S(=O)(c1ccccc1)c1nc(-c2cccc(Cl)c2)oc1N1CCOCC1 | 39.8µM* | ? | -0.3% | 1.1% | . | -35.5%
O=C(Nc1nnc(-c2ccccc2)o1)C1CCCN1S(=O)(=O)c1cccs1 (configuration not stated) | -26.7% | 50.1µM* | 62.5% | . | -3.1% | ?
CC1=NN(C(N)=S)C(=O)C1N=Nc1c(Br)cc(Br)cc1Br (configuration not stated) | 0.0%[0.501 µM] | 28.2µM* | -18.1% | -16.6% | -2.2%[2.29 µM] | 56.2µM*
CC1OC(OCC2OC(Oc3c(-c4ccc(O)c(O)c4)oc4cc(O)cc(O)c4c3=O)C(O)C(O)C2O)C(O)C(O)C1O (configuration not stated) | . | . | . | -18.6% | . | .
CCOc1ccc2nc(N3CCCC(C(=O)NCc4ccccc4OC)C3)sc2c1 (configuration not stated) | 6.8%[59 µM] | 1.7% | 21.0% | . | . | -14.5%
c1ccc(CCNc2c3c(nc4ncnn24)CCC3)cc1 | -2.1% | 28.1% | 20.6% | -8.0% | -5.3% | -16.5%
O=C(NNC(=O)c1ccccc1Br)c1ccccc1Cl | -3.1% | -2.2% | 22.6% | 17.8% | 7.8% | -16.3%
COC(=O)CNC(=O)C(Cc1c[nH]c2ccccc12)NC(=O)Oc1ccccc1 (configuration not stated) | . | 0.708µM* | 14.3% | 5.1% | . | 1.7%
CCCn1c(=O)c(C)cn2nc(N)nc12 | 19.8%[59 µM] | . | . | -14.8% | . | .
CCc1ccc2occ(CC(=O)N(Cc3ccc(N(C)C)cc3)C3CCS(=O)(=O)C3)c2c1 (configuration not stated) | 12.6µM* | 20µM* | ? | . | . | 39.8µM*
COc1ccc(S(=O)(=O)Nc2c(O)ccc3ccccc23)cc1OC | . | . | 70.8µM* | . | . | 79.4µM*
CCCCC(=O)Nc1ccc2c(c1)nc(CN1CCN(C(=O)OCC)CC1)n2C | -23.5% | -2.0% | 34.7% | 3.2% | . | 6.9%
CCCCCCCCCCCCCCCC(=O)NCC(COP(=O)([O-])OCC[N+](C)(C)C)OCC (configuration not stated) | 16.1%[12.7 µM] | . | . | . | . | .
CC(C)n1cnc2c(N(C)c3ccccc3)nc(N(CCN(C)C)Cc3ccccc3)nc21 | ? | 31.6µM* | ? | ? | . | 44.7µM*
CO[C@]1(NC(=O)[C@H](C(=O)O)c2ccc(O)cc2)C(=O)N2C(C(=O)O)=C(CSc3nnnn3C)CO[C@H]21 | ? | . | . | -21.0% | . | .
COc1ccc(CNC(=O)[C@H](C)NC(=O)[C@@H]2Cc3ccccc3CN2)cc1 | 70.8µM* | ? | 19.4% | -2.2% | . | -9.1%
SMILES | G9a block | BAZ2B block | HP1b chromo inh | Sfp inh | L3MBTL1 inh | JMJD2A Tudor
COc1ccc(-c2csc(-c3nc(-c4ccc(Br)s4)cs3)n2)cc1F | -44.5%[59 µM] | 5.0% | 36.0% | . | . | 1.4%
CC(=O)Nc1ccc(N2Cc3ccccc3C2)cc1 | . | 79.4µM* | 5.5% | -5.3% | -3.5% | -32.7%
COc1ccc(C(=O)Nc2ccc(N3CCN(Cc4ccccc4)CC3)cc2)cc1 | -7.5%[59 µM] | 2.0% | 12.2%[57 µM] | -1.9% | ? | -3.0%
Cc1cc(CC(=O)O)c(C)n1-c1ccc(Cl)cc1 | -43.4%[12.7 µM] | . | . | -14.8% | . | .
O=C(NC(=S)Nc1ccc(-c2ccc(CO)o2)cc1)c1cccs1 | ? | . | -14.0%[57 µM] | 8.91µM* | . | -9.6%
Cc1cc(OC(C)C(=O)N(Cc2ccc(N(C)C)cc2)Cc2ccco2)ccc1Cl (configuration not stated) | 12.6µM* | 12.6µM* | -27.1% | . | . | 14.1µM*
CN(C)CCCO[C@H]1C([C@H](O)CO)O[C@@H]2OC(C)(C)O[C@@H]21 (some centres not stated) | 15.4%[12.7 µM] | . | . | . | . | .
CCOC(=O)c1ccc(NC(=O)CN2C(=O)c3cccnc3Oc3ccc(Cl)cc32)cc1 | -10.3%[59 µM] | ? | 3.5% | . | . | -35.3%
Cc1ccc(CNC(=O)[C@]2(C(F)(F)F)C[C@H](CCc3ccccc3)CCCO2)o1 | . | . | 17.6% | ? | . | -30.3%
Cc1[nH]c2ccc(F)cc2c1CCN(Cc1ccco1)C(=S)NC(C)(C)C | ? | . | 17.7% | 1.7% | . | ?
N#Cc1nc(NC2CCCC2)c2ncn(-c3cc(F)cc(F)c3)c2n1 | . | . | . | . | . | 8.2%
COc1ccc(-c2cc(C)no2)cc1S(=O)(=O)Nc1c(C)cc(C)cc1C | -19.1%[59 µM] | -6.7% | 22.5% | . | . | -19.8%
Cc1cc(NC(=O)c2ccc3[nH]c(C)c(C)c3c2)ccn1 | ? | 50.1µM* | 13.5% | 3.6% | . | -17.1%
C=CC(=O)c1ccc(CCCCCC)cc1 | 11.2µM* | . | . | ? | . | .
CCC1CN(C(=O)Nc2cc(Cl)ccc2C(=O)OC)c2ccccc2S1 (configuration not stated) | -15.8%[59 µM] | -5.1% | 59.3% | . | . | -10.2%
O=C(O)c1ccc2cccnc2c1O | . | 25.1µM* | 2.6% | 20µM* | 3.1% | 10µM*
COc1ccc(-c2[nH]c(-c3cccc(OC)c3)nc2SCC(=O)NCc2ccco2)cc1 | 17.8µM* | ? | -15.4% | -8.1% | -15.7% | ?
COc1cc(Cl)c(C)cc1NC(=S)NN | 6.31µM* | -18.2% | -27.7% | 35.5µM* | -15.1% | ?
